# Of roughly 8,800 targets only a part is listed; those with a hit were picked by preference. About 0.5% of all pairs of compound and target were hits. A number with no mark means an inactive call.
# Columns and labels:
# Test in all cases: log2 fold change, soluble protein after heating vs DMSO (PISA); higher = thermal stabilisation; K562 lysate, 10 uM; active = over 0.2 and 3.5 SD of the protein, either way, in both replicates (recomputed)
# erlotinib = compound: C#Cc1cccc(Nc2ncnc3cc(OCCOC)c(OCCOC)cc23)c1 [erlotinib]
# How it was run: (§1)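 Log-two fold change in thermal stability relative to solvent controls is reported from duplicates. For each sample, crude K562 extract from dounce-homogenised pellets in PBS pH 7.4 with 1 mM MgCl2, at 1 mg/mL protein, was treated with 10 μM compound for 30 min. Aliquots heated for 3 min across 48°C-58°C were pooled, brought to 0.5% NP-40 at 4°C and cleared at 21,000xg for 90 min. The supernatant was quantified by TMTpro 16plex LC-MS/MS with channel sums equalised.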
# [1] = compound: C/C(=N\NC(=O)C1=CC(=CC=C1)S(=O)(=O)N2CCOCC2)/C3=C(C=CC(=C3)Cl)O
# How it was run: as §1
# [2] = compound: C1=CC(=CC=C1C2=NC3=C(N2)C=C(C=C3)C(=O)N)OC4=CC=C(C=C4)Cl
# How it was run: as §1
# [3] = compound: C1=CC2=C(C=CC(=C2)/C=C\3/C(=O)NC(=NCC4=CC=CS4)S3)N=C1
# How it was run: as §1
# [4] = compound: C1=CC2=NC=CN=C2C=C1/C=C/3\C(=O)NC(=O)S3
# How it was run: as §1
# [5] = compound: C1=CC=C(C=C1)C2=NC(=C(N2)C3=CC=NC=C3)C4=CC(=C(C=C4)Cl)O
# How it was run: as §1
# [6] = compound: C1=CC=C2C(=C1)C3=NNC4=CC=CC(=C43)C2=O
# How it was run: as §1
# [7] = compound: C1CCN(C1)C(=O)NC2=CC=CC(=C2)NC3=NC=C(C(=N3)NCCC4=CN=CN4)Br
# How it was run: as §1
# [8] = compound: C1CN(CCC1(CC2=CC=C(C=C2)Cl)N)C3=NC=NC4=C3C=CN4
# How it was run: as §1
# IRAK-1-4 Inhibitor I = compound: C1COCCN1CCN2C3=CC=CC=C3N=C2NC(=O)C4=CC(=CC=C4)[N+](=O)[O-] [IRAK-1-4 Inhibitor I]
# How it was run: as §1
# Sequence of UniProt Q13148 (Q13148 whole entry, looked up): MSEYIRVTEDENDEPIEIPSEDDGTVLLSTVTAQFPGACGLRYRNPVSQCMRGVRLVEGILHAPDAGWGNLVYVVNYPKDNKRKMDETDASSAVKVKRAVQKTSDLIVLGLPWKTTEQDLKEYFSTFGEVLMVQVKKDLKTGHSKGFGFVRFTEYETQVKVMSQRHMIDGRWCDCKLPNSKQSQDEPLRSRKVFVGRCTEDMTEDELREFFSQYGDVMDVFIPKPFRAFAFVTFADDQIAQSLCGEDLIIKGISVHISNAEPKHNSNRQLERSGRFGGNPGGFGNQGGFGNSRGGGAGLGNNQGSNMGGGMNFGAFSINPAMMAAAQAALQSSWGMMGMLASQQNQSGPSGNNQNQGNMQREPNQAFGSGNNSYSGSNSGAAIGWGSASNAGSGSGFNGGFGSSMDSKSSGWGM
# Sequence of UniProt Q9NRP7 (Q9NRP7 whole entry, looked up): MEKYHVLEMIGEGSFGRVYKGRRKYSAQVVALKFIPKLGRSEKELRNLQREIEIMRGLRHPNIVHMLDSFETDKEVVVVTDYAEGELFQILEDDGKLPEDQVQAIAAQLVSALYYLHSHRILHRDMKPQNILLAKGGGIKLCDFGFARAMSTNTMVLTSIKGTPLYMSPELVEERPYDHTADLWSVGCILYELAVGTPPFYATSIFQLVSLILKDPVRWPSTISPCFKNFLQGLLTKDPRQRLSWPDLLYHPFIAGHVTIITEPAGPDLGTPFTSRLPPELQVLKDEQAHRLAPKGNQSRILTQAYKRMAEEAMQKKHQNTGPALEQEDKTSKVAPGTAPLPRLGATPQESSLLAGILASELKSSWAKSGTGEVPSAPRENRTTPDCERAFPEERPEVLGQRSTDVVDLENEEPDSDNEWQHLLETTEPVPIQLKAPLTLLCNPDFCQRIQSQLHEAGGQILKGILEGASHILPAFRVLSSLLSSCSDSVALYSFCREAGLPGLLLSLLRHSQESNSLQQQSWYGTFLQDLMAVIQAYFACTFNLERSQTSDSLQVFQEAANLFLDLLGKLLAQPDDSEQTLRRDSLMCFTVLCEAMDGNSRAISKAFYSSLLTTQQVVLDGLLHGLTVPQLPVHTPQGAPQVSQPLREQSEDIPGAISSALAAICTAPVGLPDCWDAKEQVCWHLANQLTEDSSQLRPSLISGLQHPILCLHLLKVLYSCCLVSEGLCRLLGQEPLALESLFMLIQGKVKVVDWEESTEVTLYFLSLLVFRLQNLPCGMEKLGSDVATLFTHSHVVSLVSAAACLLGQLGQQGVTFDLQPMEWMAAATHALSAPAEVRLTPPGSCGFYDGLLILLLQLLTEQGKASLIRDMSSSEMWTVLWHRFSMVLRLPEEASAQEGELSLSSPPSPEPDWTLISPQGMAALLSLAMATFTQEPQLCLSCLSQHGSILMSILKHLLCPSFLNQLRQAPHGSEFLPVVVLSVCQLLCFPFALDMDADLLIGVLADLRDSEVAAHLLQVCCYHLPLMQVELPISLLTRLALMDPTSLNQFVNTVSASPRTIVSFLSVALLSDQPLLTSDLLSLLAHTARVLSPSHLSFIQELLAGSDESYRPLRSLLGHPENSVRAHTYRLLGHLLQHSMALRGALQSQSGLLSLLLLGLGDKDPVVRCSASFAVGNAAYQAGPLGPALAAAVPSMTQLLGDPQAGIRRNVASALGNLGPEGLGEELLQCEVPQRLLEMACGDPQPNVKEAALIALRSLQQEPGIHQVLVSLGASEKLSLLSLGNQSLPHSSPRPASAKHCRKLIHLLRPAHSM
# Sequence of UniProt Q7L8J4 (Q7L8J4 whole entry, looked up): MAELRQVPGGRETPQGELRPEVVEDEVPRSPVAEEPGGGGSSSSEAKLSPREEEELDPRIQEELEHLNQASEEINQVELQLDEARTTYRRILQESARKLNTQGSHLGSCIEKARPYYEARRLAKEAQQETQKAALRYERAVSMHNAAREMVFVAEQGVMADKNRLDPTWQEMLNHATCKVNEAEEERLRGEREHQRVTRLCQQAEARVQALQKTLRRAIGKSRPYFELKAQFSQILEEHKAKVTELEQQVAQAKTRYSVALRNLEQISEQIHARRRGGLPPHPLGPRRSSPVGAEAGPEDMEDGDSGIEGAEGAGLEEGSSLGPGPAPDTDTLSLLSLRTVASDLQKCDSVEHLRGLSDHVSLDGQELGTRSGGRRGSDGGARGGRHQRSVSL
# Sequence of UniProt P62316 (P62316 whole entry, looked up): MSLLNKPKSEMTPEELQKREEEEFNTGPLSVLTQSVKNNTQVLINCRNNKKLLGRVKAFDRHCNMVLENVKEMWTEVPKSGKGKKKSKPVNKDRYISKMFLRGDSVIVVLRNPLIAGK
# Sequence of UniProt Q9H7B4 (Q9H7B4 whole entry, looked up): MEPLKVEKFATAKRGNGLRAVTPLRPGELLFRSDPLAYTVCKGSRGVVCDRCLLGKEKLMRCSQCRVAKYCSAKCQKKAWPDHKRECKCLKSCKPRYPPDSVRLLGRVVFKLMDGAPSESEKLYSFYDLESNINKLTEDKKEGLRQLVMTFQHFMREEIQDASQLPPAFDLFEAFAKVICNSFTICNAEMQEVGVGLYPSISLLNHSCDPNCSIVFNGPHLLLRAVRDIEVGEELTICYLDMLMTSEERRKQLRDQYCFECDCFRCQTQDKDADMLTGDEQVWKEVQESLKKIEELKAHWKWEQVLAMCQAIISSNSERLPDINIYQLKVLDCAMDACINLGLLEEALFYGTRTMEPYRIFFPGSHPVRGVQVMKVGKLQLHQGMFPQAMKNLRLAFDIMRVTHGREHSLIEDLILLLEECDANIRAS
# Sequence of UniProt P53985 (P53985 whole entry, looked up): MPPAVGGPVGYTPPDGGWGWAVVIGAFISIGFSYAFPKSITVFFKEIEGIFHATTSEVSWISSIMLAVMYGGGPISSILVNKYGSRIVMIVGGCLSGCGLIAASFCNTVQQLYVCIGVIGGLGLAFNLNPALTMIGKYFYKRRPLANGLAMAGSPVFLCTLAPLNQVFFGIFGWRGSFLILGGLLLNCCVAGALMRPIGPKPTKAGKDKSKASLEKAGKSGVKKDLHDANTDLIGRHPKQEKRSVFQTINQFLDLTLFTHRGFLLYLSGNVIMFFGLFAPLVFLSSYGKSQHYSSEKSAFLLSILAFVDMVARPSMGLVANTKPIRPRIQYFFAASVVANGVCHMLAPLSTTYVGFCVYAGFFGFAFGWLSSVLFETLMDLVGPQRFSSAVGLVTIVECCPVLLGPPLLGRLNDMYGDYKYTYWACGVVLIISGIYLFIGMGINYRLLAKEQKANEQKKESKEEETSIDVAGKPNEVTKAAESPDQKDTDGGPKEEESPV
# Sequence of UniProt P62306 (P62306 whole entry, looked up): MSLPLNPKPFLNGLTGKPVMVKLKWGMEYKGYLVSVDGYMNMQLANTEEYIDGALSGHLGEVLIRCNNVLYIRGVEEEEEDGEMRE
# Sequence of UniProt Q9BXS9 (Q9BXS9 whole entry, looked up): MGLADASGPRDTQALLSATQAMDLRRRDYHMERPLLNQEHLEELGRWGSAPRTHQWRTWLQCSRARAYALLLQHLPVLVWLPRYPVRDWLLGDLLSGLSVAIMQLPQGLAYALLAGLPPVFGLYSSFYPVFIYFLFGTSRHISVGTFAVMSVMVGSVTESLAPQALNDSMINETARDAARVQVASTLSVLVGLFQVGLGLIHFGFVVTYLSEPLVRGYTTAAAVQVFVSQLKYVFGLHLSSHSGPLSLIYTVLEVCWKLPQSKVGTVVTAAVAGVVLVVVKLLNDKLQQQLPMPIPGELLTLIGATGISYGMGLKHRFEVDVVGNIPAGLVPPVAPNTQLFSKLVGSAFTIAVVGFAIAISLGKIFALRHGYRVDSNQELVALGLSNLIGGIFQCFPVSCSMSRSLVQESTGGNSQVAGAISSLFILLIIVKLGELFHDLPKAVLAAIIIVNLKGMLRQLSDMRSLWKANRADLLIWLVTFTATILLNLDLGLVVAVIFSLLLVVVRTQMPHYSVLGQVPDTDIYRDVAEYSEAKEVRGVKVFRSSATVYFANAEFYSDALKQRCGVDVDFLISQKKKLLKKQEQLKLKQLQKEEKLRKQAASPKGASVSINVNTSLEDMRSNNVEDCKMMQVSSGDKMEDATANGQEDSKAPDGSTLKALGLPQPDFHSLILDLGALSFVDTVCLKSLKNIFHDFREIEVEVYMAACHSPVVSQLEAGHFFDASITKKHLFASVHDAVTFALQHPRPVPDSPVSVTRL
# Sequence of UniProt Q9UJC5 (Q9UJC5 whole entry, looked up): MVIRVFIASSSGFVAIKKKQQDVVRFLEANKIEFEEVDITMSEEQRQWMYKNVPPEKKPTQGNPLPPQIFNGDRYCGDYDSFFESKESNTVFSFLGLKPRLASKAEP
# Sequence of UniProt O14975 (O14975 whole entry, looked up): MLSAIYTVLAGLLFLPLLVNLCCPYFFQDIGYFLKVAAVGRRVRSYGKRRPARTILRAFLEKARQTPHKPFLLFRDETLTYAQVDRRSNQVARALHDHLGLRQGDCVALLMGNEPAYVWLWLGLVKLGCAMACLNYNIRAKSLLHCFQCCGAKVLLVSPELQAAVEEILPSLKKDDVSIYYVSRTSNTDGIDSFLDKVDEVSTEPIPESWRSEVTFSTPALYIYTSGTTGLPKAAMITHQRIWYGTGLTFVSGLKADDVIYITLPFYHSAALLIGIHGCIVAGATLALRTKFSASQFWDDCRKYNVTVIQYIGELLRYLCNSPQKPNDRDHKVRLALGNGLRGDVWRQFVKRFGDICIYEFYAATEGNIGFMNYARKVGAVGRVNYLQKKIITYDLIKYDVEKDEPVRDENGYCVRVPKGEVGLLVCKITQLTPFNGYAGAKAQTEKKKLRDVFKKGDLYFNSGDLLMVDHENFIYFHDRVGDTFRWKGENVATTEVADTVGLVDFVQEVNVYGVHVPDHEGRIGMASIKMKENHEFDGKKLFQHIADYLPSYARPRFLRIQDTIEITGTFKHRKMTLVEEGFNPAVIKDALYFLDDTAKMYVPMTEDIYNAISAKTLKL
Target,log2 fold change (erlotinib),log2 fold change [1],log2 fold change [2],log2 fold change [3],log2 fold change [4],log2 fold change [5],log2 fold change [6],log2 fold change [7],log2 fold change [8],log2 fold change (IRAK-1-4 Inhibitor I)
SMC4 (UniProt Q9NTJ3),-0.006,-0.018,-0.007,0,-0.026,0,-0.046,-0.015,-0.014,-0.009
SLC16A1 (UniProt P53985),-0.007,-0.038,0.036,0.029,-0.018,0.034,0.034,-0.024,0.004,0.032
SRSF7 (UniProt Q16629),0.019,-0.068,-0.043,0.002,-0.066,-0.02,-0.016,0.032,0.008,-0.03
SH3BGRL2 (UniProt Q9UJC5),0.007,-0.109,0.035,0.045,-0.049,0.01,0.018,-0.087,0.034,0.007
SLC25A32 (UniProt Q9H2D1),0.035,0.02,-0.062,0.011,-0.013,-0.027,0.056,0.018,-0.002,0.029
SMARCAD1 isoform 2 (UniProt Q9H4L7),0,0.022,-0.039,0.023,-0.019,0.041,-0.052,-0.051,0.003,-0.006
SLC27A2 (UniProt O14975),-0.025,0.478 (active),-0.122,0.099,0.048,0.007,-0.016,-0.038,-0.035,0.614 (active)
STARD3 isoform 3 (UniProt Q14849),-0.014,0.104,-0.022,-0.085,-0.078,-0.003,0.107,-0.085,0.133,0.047
SPATS2 (UniProt Q86XZ4),-0.012,-0.127,-0.042,0.028,-0.007,0.017,-0.081,0.063,0.043,-0.066
SMG6 (UniProt Q86US8),-0.038,0.026,0.012,0.009,0.021,0,-0.092,-0.04,-0.005,0.026
STK38 (UniProt Q15208),-0.018,-0.029,-0.063,-0.005,0.038,0.029,0.176,-0.002,0.055,-0.006
SNW1 (UniProt Q13573),-0.038,-0.017,0.026,-0.018,-0.033,-0.006,-0.004,0.022,-0.021,0
TARDBP (UniProt Q13148),-0.017,-0.092,0.018,0.004,0.09,-0.133,-0.036,-0.065,0.032,0.048
SPATA5 (UniProt Q8NB90),0.04,0.025,-0.006,0.025,-0.042,0.042,0.015,0.017,0.017,0.016
TAF6L (UniProt Q9Y6J9),-0.013,0.174,-0.077,0.005,0.025,0.055,0.055,0.022,-0.104,0.051
SULT1A1 (UniProt P50225),-0.045,0.08,-0.014,0.069,0.048,-0.011,-0.061,-0.026,0.018,-0.04
SPR (UniProt P35270),-0.027,0.014,-0.021,0.056,0.049,1.04 (active),0.013,0.008,-0.041,0.049
SLC20A1 (UniProt Q8WUM9),0.032,0.059,0.089,-0.097,0.005,0.02,0.085,0.069,0.214,0.05
SH3BP5L (UniProt Q7L8J4),0.001,-0.156,0.004,-0.058,-0.032,0.003,0.065,-0.019,0,0
SNRPF (UniProt P62306),-0.029,-0.07,0.081,-0.017,-0.065,0.028,-0.034,-0.018,0.001,0.007
SPG11 (UniProt Q96JI7),0.05,0.033,0.005,-0.012,0.333,0.076,0.025,-0.016,0.019,0.023
SLC30A6 isoform 2 (UniProt Q6NXT4),-0.014,0.031,-0.012,-0.08,0.069,0.008,-0.212,-0.005,-0.059,0
SRP54 (UniProt P61011),-0.026,0.017,0.035,0.023,-0.043,0.005,-0.039,-0.047,-0.003,-0.014
TAPT1 (UniProt Q6NXT6),0,-0.092,0.068,-0.038,-0.001,-0.059,-0.039,-0.059,0.01,0.002
SLC26A6 (UniProt Q9BXS9),-0.04,-0.117,0.024,-0.018,-0.044,0.032,-0.114,-0.13,0.087,-0.062
STK36 (UniProt Q9NRP7),0.114,-0.06,0.251,-0.199,-0.169,-0.075,-0.241,-0.049,0.185,0.205
SMYD3 (UniProt Q9H7B4),0.094,0.104,0.009,-0.036,0.064,-0.021,-0.036,-0.022,-0.038,0.001
SNRPD2 (UniProt P62316),0.019,0.005,0.058,-0.004,-0.018,-0.001,-0.035,0.004,-0.008,0.004
STK25 (UniProt O00506),0.037,-0.04,-0.038,0.021,0.012,0.031,0.317 (active),0.052,-0.022,-0.001
SUZ12 (UniProt Q15022),0.024,-0.077,-0.018,0.007,0.004,0.034,-0.079,-0.038,-0.021,0.02

# From the supplement of paper PMC10849652
